In PubChem BioAssay (NCATS):
Records with an inconclusive call do not appear. A call without a number means that no potency is given here. Active and inactive are the calls of the source. Unless noted, calls come from the whole dose curve; as a rule, active = well fitted curve in the direction sought with a large enough effect; inconclusive = small, poorly fitted or top-dose-only effect, or another doubt; inactive = no such curve, though single readings can be large; an effect the other way counts as inactive or inconclusive.

Columns and labels:
[1] = biological target: Glutathione peroxidase 1 (Homo sapiens) (UniProt P07203); assay: Primary qHTS Assay for Inhibitors of Recombinant Selenoprotein Glutathione Peroxidase 1 (GPX1) (AID 1845191); note: nearly all actives have a fitted effect of over 65% in size
Glutathione peroxidase 1 (Homo sapiens), sequence (P07203 whole entry, looked up): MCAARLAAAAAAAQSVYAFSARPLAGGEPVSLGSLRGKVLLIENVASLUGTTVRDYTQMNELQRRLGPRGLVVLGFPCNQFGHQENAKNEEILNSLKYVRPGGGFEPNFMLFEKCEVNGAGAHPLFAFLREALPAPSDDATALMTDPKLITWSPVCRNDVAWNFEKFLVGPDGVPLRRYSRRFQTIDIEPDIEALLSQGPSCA
Procedure, shortened: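 10 nM GPX1 + cpd, 30 min RT; start w/ 1 mM GSH, 0.5 mM cumene hydroperoxide, 0.5 mM NADPH, 100 nM GR, 0.01% BSA; buffer 50 mM Tris-HCl pH 7.5, 2 mM EDTA, 150 mM NaCl; Fl 340/450, 0 & 15 min.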

[2] = biological target: Phospholipid hydroperoxide glutathione peroxidase GPX4 (Homo sapiens) (UniProt P36969); assay: Primary qHTS Assay for Inhibitors of Recombinant Selenoprotein Glutathione Peroxidase 4 (GPX4) (AID 1845192); note: nearly all actives have a fitted effect of over 65% in size
Phospholipid hydroperoxide glutathione peroxidase GPX4 (Homo sapiens), sequence (P36969 whole entry, looked up): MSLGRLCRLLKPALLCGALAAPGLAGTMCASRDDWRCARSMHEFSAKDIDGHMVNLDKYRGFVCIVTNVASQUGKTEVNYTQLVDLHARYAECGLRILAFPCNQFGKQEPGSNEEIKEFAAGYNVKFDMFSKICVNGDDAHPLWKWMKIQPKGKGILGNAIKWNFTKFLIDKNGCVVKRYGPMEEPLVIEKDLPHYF
Procedure, shortened: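 NADPH consumption, followed by fluorescence at 340/450 nm between 0 and 15 min, reports GPX4 activity via coupled glutathione reductase (100 nM). Enzyme 200 nM was pre-exposed to compound 30 min; 0.5 mM cumene hydroperoxide and 1 mM GSH served as substrates.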

[3] = biological target: Luciferin 4-monooxygenase (Photinus pyralis) (UniProt P08659); assay: Primary firefly luciferase (FLuc) qHTS assay for identification of artifact compounds. (AID 1845220); note: nearly all actives have a fitted effect of over 60% in size; note: potency is the fitted concentration of half-maximal effect
Procedure, shortened: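 FLuc 10 nM; luciferin 10 uM; ATP 10 uM; Tris-acetate pH 7.6, Mg-acetate 10 mM; 15 min RT preincubation; 5 min reaction; luminescence.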

[4] = Primary fluorescence-based thiol-reactive (MSTI) qHTS assay for identification of artifact compounds. (AID 1845221); note: nearly all actives have a fitted effect of over 65% in size; note: potency is the fitted concentration of half-maximal effect
Procedure, shortened: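 In PBS pH 7.4 with 2% DMSO, each compound met 4 uM MSTI for one hour at ambient temperature, shielded from light, before fluorescence detection.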

[5] = Primary redox qHTS assay for identification of artifact compounds. (AID 1845223); note: potency is the fitted concentration of half-maximal effect
Procedure, shortened: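 Amplex Red (25 uM) and HRP (250 mU/mL) in HBSS, with compounds for 15 min, then 250 uM DTT for 30 min, room temperature, dark. Fluorescence 525/598 nm read; normalized to DMSO and 10 uM DA3003; Hill fit.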

[6] = Quantitative High-Throughput drug screen in 47 multiple myeloma cell lines against the NCATS MIPE library collection: FR4_PLB cell viability assay (AID 1918924; note: nearly all actives have a fitted effect of over 35% in size; note: potency is the fitted concentration of half-maximal effect)
Procedure, shortened: (§1)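 Primary qHTS used for cherry-picking: cells at 500/well, library compounds for 48 h (37C, 5% CO2), luminescent ATP assay.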

[7] = Quantitative High-Throughput drug screen in 47 multiple myeloma cell lines against the NCATS MIPE library collection: EJM_DSMZ cell viability assay (AID 1918926; note: nearly all actives have a fitted effect of over 30% in size; note: potency is the fitted concentration of half-maximal effect)
Procedure, shortened: (§2)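 Myeloma cells (500 per well) were exposed to MIPE 4.0 compounds by pin transfer and incubated 48 hours at 37C, 5% CO2. Viability was read as ATP by CellTiter-Glo luminescence, normalised to DMSO (100%) and media-only (0%) wells.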

[8] = Quantitative High-Throughput drug screen in 47 multiple myeloma cell lines against the NCATS MIPE library collection: ARP1_JJKsccF8 cell viability assay (AID 1918928; note: nearly all actives have a fitted effect of over 40% in size; note: potency is the fitted concentration of half-maximal effect)
Procedure, shortened: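 Luminescence from CellTiter-Glo, taken after 5 min at room temperature, reports cellular ATP as viability. Cells (500 per well) had been treated 48 h at 37 °C with MIPE 4.0 compounds, scaled between DMSO and medium-only controls.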

[9] = Quantitative High-Throughput drug screen in 47 multiple myeloma cell lines against the NCATS MIPE library collection: ARD_JJKsccE7 cell viability assay (AID 1918929; note: potency is the fitted concentration of half-maximal effect)
Procedure, shortened: as §2

[10] = Quantitative High-Throughput drug screen in 47 multiple myeloma cell lines against the NCATS MIPE library collection: Karpas620_DSMZ cell viability assay (AID 1918959); note: nearly all actives have a fitted effect of over 30% in size; note: potency is the fitted concentration of half-maximal effect
Procedure, shortened: as §1

[11] = biological target: Phenylethanolamine N-methyltransferase (Homo sapiens) (UniProt P11086); assay: Confirmatory Screen for Target Class Profiling of Small Molecule Inhibitors of Methyltransferases (AID 1745852); conditions: MTase-Glo luminescence, SAH detection, recombinant enzyme; measured here: PNMT max response; stronger effect = lower value
Phenylethanolamine N-methyltransferase (Homo sapiens), sequence (P11086 whole entry, looked up): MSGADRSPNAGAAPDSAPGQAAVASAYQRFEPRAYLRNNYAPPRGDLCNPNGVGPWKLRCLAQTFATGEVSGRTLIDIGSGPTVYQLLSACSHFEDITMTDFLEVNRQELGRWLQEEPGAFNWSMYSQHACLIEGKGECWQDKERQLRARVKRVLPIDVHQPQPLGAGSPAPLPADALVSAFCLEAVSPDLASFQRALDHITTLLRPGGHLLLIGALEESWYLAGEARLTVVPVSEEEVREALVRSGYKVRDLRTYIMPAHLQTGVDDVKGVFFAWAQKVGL

[12] = system: Nanoluciferase (engineered Oplophorus gracilirostris luciferase); assay: Primary Nanoluciferase (NLuc) qHTS assay for identification of artifact compounds. (AID 1845222);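 note: NLuc secreted into diluted conditioned medium of S16 cells; series mostly up to about 54 µM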
Procedure, shortened: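 NLuc from S16 cell medium (1:55) plus test compounds, 15 min, room temperature. Luminescence after Nano-Glo (1:100) addition, 5 min.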

[13] = Quantitative High-Throughput drug screen in 47 multiple myeloma cell lines against the NCATS MIPE library collection: Delta47_JCRB cell viability assay (AID 1918925; note: potency is the fitted concentration of half-maximal effect; nearly all actives have a fitted effect of over 45% in size)
Procedure, shortened: as §2

[14] = Quantitative High-Throughput drug screen in 47 multiple myeloma cell lines against the NCATS MIPE library collection: AMO1_DSMZ cell viability assay (AID 1918927; note: nearly all actives have a fitted effect of over 30% in size; note: potency is the fitted concentration of half-maximal effect)
Procedure, shortened: as §2

[15] = NCATS anti-infectives library activity on the primary C. elegans qHTS viability assay (AID 1745855; calls by dose curve)
Procedure, shortened: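 Viability is taken from GFP fluorescence of PE254-GFP-FLuc C. elegans imaged by laser cytometry over 7 days. Ten L1 worms per well grow at 21 °C on TOP10 E. coli capsules with titrated compound; levamisole marks toxicity.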

Compound | Potency [1] | Potency [2] | Potency [3] | Potency [4] | Potency [5] | Potency [6] | Potency [7] | Potency [8] | Potency [9] | Potency [10] | activity [11] [%] | outcome [12] | Potency [13] | Potency [14] | Potency [15]
COc1cc(CCc2cc(NC(=O)c3ccc(N4C[C@@H](C)N[C@@H](C)C4)cc3)n[nH]2)cc(OC)c1 | inactive | inactive | inactive | inactive | inactive | 18.7 µM (active) | 18.7 µM (active) | 18.7 µM (active) | 16.6 µM (active) | 20.9 µM (active) | – | – | – | – | –
N#Cc1c(C2CCNCC2)cc(-c2c(O)cccc2OCC2CC2)nc1N | inactive | – | inactive | inactive | inactive | – | 18.7 µM (active) | – | 3.72 µM (active) | 9.35 µM (active) | -6.86 | inactive | 16.6 µM (active) | 13.2 µM (active) | –
CCN(CC)Cc1ccc2cc(COC(=O)Nc3ccc(C(=O)NO)cc3)ccc2c1 | inactive | inactive | inactive | – | inactive | 0.372 µM (active) | 1.05 µM (active) | 0.59 µM (active) | 0.662 µM (active) | 0.833 µM (active) | -6.29 | inactive | 0.526 µM (active) | 0.743 µM (active) | –
O=C(Nc1cc2cc[nH]c2cn1)c1ccccc1 | inactive | – | 2.39 µM (active) | inactive | inactive | 14.8 µM (active) | 8.33 µM (active) | – | 10.5 µM (active) | 4.69 µM (active) | -83.3 | inactive | 9.35 µM (active) | – | –
O=C(O)c1ccc(Nc2ncc3c(n2)-c2ccc(Cl)cc2C(c2c(F)cccc2F)=NC3)cc1 | inactive | inactive | inactive | inactive | inactive | – | 23.5 µM (active) | 0.0105 µM (active) | – | – | – | inactive | 0.935 µM (active) | 0.187 µM (active) | –
CN1CCc2c(c3ccccc3n2Cc2ccc(C(=O)NO)cc2)C1 | inactive | inactive | inactive | – | inactive | 18.7 µM (active) | 18.7 µM (active) | 18.7 µM (active) | – | – | -22.2 | inactive | 18.7 µM (active) | – | –
O=C(Nc1ccc(Oc2ccnc3[nH]ccc23)c(F)c1)c1cccn(-c2ccc(F)cc2)c1=O | inactive | inactive | inactive | inactive | inactive | – | – | inactive | – | inactive | – | inactive | – | inactive | –
CCOC(=O)[C@@H](N)Cc1ccc(-c2cc(O[C@H](c3ccc(Cl)cc3-n3ccc(C)n3)C(F)(F)F)nc(N)n2)cc1 | inactive | inactive | inactive | inactive | inactive | – | 18.7 µM (active) | 14.8 µM (active) | 9.35 µM (active) | 9.35 µM (active) | -6.64 | inactive | – | 9.35 µM (active) | –
CN(C)c1ccc(C(=O)NCCCCCCC(=O)NO)cc1 | inactive | inactive | – | – | – | – | 1.87 µM (active) | 0.743 µM (active) | 0.332 µM (active) | 0.743 µM (active) | – | – | 0.59 µM (active) | – | inactive
Nc1ccc(C(=O)Nc2cccc(-c3nc(N4CCOCC4)c4oc5ncccc5c4n3)c2)cn1 | inactive | inactive | inactive | inactive | inactive | 18.7 µM (active) | 16.6 µM (active) | 6.62 µM (active) | 1.66 µM (active) | 6.62 µM (active) | – | inactive | 0.935 µM (active) | – | –
FC(F)(F)c1ccc(Nc2nc3ccc(Oc4ccnc(-c5ncc(C(F)(F)F)[nH]5)c4)cc3[nH]2)cc1 | inactive | inactive | inactive | inactive | inactive | 18.7 µM (active) | – | 20.9 µM (active) | 14.8 µM (active) | – | – | inactive | 23.5 µM (active) | 16.6 µM (active) | –
C[C@H]1[C@@H](OC(=O)CCC(=O)O)O[C@@H]2O[C@@]3(C)CC[C@@H]4[C@H](C)CC[C@@H]1[C@@]24OO3 | inactive | inactive | inactive | inactive | inactive | – | 14.8 µM (active) | 2.35 µM (active) | 1.48 µM (active) | – | – | inactive | 5.26 µM (active) | 0.833 µM (active) | –
Cc1coc2c1C(=O)C(=O)c1c-2ccc2c(C)cccc12 | inactive | inactive | inactive | 3.36 µM (active) | 1.06 µM (active) | 20.9 µM (active) | 16.6 µM (active) | – | inactive | 6.62 µM (active) | – | inactive | – | inactive | –
Cc1cnc(Nc2ccc(N3CCN(C)CC3)cc2)nc1Nc1cccc(S(=O)(=O)NC(C)(C)C)c1 | inactive | inactive | – | – | – | 16.6 µM (active) | 3.32 µM (active) | 3.72 µM (active) | 0.59 µM (active) | 3.72 µM (active) | 0.463 | – | – | – | –
Nc1ccn(C2CO[C@H](CO)O2)c(=O)n1 (stereo partly drawn) | inactive | inactive | inactive | inactive | inactive | inactive | inactive | – | inactive | inactive | – | inactive | – | inactive | –
